Compounds without any hit were thinned out: in the full panel of roughly 83,000, 20% have a hit.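 Cell lines were cultured in 96-well plates, exposed to a single compound concentration, and assessed for percent growth 48 hours later.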 Values without a mark were called inactive. The source made the active and inactive calls. The calls were made as follows: active = growth percent below 10; inactive = the rest.
Legend:
Assay in all cases: NCI-60 one-dose screen, 48 h (100 = growth as untreated, 0 = no growth, -100 = all killed)
Conditions in all cases: 10 µM unless noted
[1] = test system: EKVX NSCLC
[2] = test system: SN12C renal
[3] = test system: UO-31 renal
[4] = test system: TK-10 renal
[5] = test system: ACHN renal
[6] = test system: CAKI-1 renal
[7] = test system: A498 renal
[8] = test system: CCRF-CEM leukemia
[9] = test system: MOLT-4 leukemia
[10] = test system: SR leukemia
[11] = test system: RPMI-8226 leukemia
[12] = test system: OVCAR-8 ovarian
[13] = test system: OVCAR-5 ovarian
[14] = test system: OVCAR-4 ovarian
[15] = test system: SK-OV-3 ovarian
[16] = test system: IGROV1 ovarian
[17] = test system: OVCAR-3 ovarian
[18] = test system: NCI/ADR-RES ovarian

SMILES	growth [1]	growth [2]	growth [3]	growth [4]	growth [5]	growth [6]	growth [7]	growth [8]	growth [9]	growth [10]	growth [11]	growth [12]	growth [13]	growth [14]	growth [15]	growth [16]	growth [17]	growth [18]
O=C(Nc1ccc(-c2ccnc(Nc3ccc(N4CCOCC4)cc3)n2)cc1)[C@@H]1CCCN1	71.7%	45.6%	26.5%	71.6%	44.1%	29.9%	26.2%	28.1%	21.7%	4.92% (active)	57%	72.2%	76.8%	71.4%	42.6%	60.8%	76.5%	87.3%
C=CC(=O)Nc1cccc(Nc2nc(Nc3ccc(N4CCN(C(C)=O)CC4)cc3OC)ncc2C(F)(F)F)c1	1.17% (active)	20.7%	-18.3% (active)	-24.6% (active)	5.26% (active)	-13.1% (active)	-47.1% (active)	19.2%	12.6%	1.68% (active)	16.8%	18.9%	13.4%	10.5%	-18% (active)	-29.9% (active)	19.5%	21.3%
CC[C@@H]1C(=O)N(C)c2cnc(Nc3ccc(C(=O)NC4CCN(C)CC4)cc3OC)nc2N1C1CCCC1	31.6%	2.27% (active)	13.4%	14.9%	21.2%	23%	-28.3% (active)	-0.208% (active)	-14% (active)	-20.7% (active)	-40.6% (active)	21.4%	17.3%	35.3%	-64.3% (active)	-0.189% (active)	13.1%	24%
COc1cc(Nc2ncc(F)c(Nc3ccc4c(n3)NC(=O)C(C)(C)O4)n2)cc(OC)c1OC	52.4%	36.6%	2.95% (active)	27.2%	5.32% (active)	9.51% (active)	-43.9% (active)	61%	52.4%	38.5%	71.8%	67.3%	24.1%	73.8%	21.8%	-9.34% (active)	63.4%	59.1%
CCN1CCN(Cc2ccc(-c3cc4c(N[C@H](C)c5ccccc5)ncnc4[nH]3)cc2)CC1	41.8%	25%	13.5%	2.14% (active)	9.72% (active)	21.7%	25.4%	25.4%	37.8%	21.2%	55.9%	35.6%	8.61% (active)	76.2%	-7.56% (active)	-1.26% (active)	56.8%	46.7%
N#Cc1c(-c2ccc(Cl)cc2)csc1NC(=O)Nc1cccc(C(F)(F)F)c1	17.3%	-17.2% (active)	-2.89% (active)	20.1%	1.09% (active)	27.8%	13.8%	14.1%	7.5% (active)	33%	3.99% (active)	11.4%	42.8%	10.4%	9.45% (active)	33.5%	-3.56% (active)	11.6%
CN1CCC(COc2cnc(-c3cccc(Cn4nc(-c5cccc(C#N)c5)ccc4=O)c3)nc2)CC1	58.6%	82.2%	77.8%	102%	74.4%	79%	95.1%	34.7%	55.2%	-9.84% (active)	50.8%	59.9%	78.9%	75.4%	70.3%	73.3%	81.7%	82.2%
COc1cc2ncnc3c2cc1OCCCCCN(C)Cc1ccc(Br)cc1N3	21.4%	32.5%	11.2%	3.42% (active)	8.64% (active)	19.3%	60.9%	51.8%	22.1%	21.6%	64.1%	41.9%	50.1%	42%	-4.09% (active)	-8.59% (active)	46.9%	46.7%
NC1(c2ccc(-c3nc4ccn5c(=O)[nH]nc5c4cc3-c3ccccc3)cc2)CCC1	40.6%	50.9%	28.6%	44.3%	36.2%	32.3%	-62.8% (active)	1.33% (active)	-13.2% (active)	-23.4% (active)	24.7%	51.9%	60.5%	63.2%	3.19% (active)	12.6%	39.7%	56.8%
Cc1ccc(-n2nc(C(C)(C)C)cc2NC(=O)NCc2cc(F)ccc2Oc2ccc3c(cnn3CCO)c2)cc1	39.7%	19.5%	-6.07% (active)	4.78% (active)	11.7%	20.2%	-10.8% (active)	20%	3.32% (active)	7.67% (active)	18.1%	23.6%	25.7%	27.5%	18.2%	8.97% (active)	54.3%	21.3%
NC1=Nc2cc(OCCCN3Cc4ccccc4C3)c(OCC3CC3)cc2C12CCCC2	72.6%	77.6%	42.1%	78.4%	83.1%	49.9%	68.4%	37%	44.2%	-5.81% (active)	33.8%	72%	83.5%	61.3%	70.1%	71.7%	75.7%	79%
O=C(O)c1ccc2c(c1)nc(Nc1cccc(Cl)c1)c1ccncc12	19.6%	12.5%	-14% (active)	0.456% (active)	-0.277% (active)	-16.7% (active)	-49.9% (active)	3.22% (active)	-6.15% (active)	-11.3% (active)	10.6%	5.65% (active)	10.6%	-2.42% (active)	-27.1% (active)	-22.2% (active)	2.03% (active)	5.81% (active)
COc1cc(F)c(F)c(Nc2ccc(I)cc2F)c1NS(=O)(=O)C1(C[C@H](O)CO)CC1	29.2%	51%	16.2%	27.7%	37.9%	30.5%	-48% (active)	67%	43.2%	57.7%	37.8%	45.7%	13.5%	46%	51.3%	9.36% (active)	83.1%	45.5%
COc1cc2c(Oc3ccc4[nH]c(C)cc4c3F)ncnc2cc1OCCCN1CCCC1	95.4%	91.9%	45.3%	90.8%	68.2%	58.9%	2.51% (active)	106%	62.9%	84.3%	110%	97.1%	78.4%	74%	82.1%	46.6%	87.4%	88.5%
COc1cc(OC)c(/C=C/S(=O)(=O)Cc2ccc(OC)c(NCC(=O)O)c2)c(OC)c1	27.3%	34%	36.3%	49.7%	30.2%	18.2%	-4.03% (active)	16.2%	14.5%	10.7%	25.6%	15.4%	49.1%	60.1%	15.8%	22.6%	35.9%	9.1% (active)
O=C(Cn1cncn1)Nc1ccc(-c2nc3ccccc3s2)cc1	90.2%	95.1%	76.9%	106%	110%	93.8%	88.4%	105%	91.9%	83.8%	83.3%	94.6%	115%	80.6%	99.9%	92.4%	91%	102%

Reference: PubChem BioAssay (NCI)
